This is an account of results in PubChem BioAssay AID2716 (Broad Institute, 2010).

Each structure is given as a SMILES string. Screen size: about 320,000 compounds; about 3,300 (1%) were called active. Only a selection was taken, and actives are over-represented in it overall. Unmarked numbers belong to inactive results.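 Rule for the calls: active = every valid replicate shows activation above 250% relative to neutral control wells; inactive = the rest, any valid replicate at or below 250%.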

A short description of the test: yeast Mot1-301 growth rescue at high temperature, primary screen, SUMOylation pathway inhibitor project, S. cerevisiae, ATP luminescence, 38.5C (AID 2716). The settings on record: S. cerevisiae Mot1-301 growth rescue, at 18.8 µM, stronger effect = higher value.
Turning to `COc1ccc(-n2c(-c3ccccc3)nc3ccccc3c2=O)cc1`, the growth rescue was 524% (active).

As to `COc1ccccc1-n1c(O)c(C=NC2CC2)c(=O)[nH]c1=O`, the growth rescue is -17.5%.

As to `O=C(Nc1cccc2ccccc12)N1CCC2(CC1)OCCO2`, the growth rescue was 2.67%.

With `CC(Cc1ccccc1)NCCC(c1ccccc1)c1ccccc1` (stereo not given), the growth rescue is -27.1%.

Consider `C[C@@]1([C@@H](NP(=O)(c2ccccc2)c2ccccc2)c2ccccc2)C[C@H]1CCO`, for which the growth rescue is 28.7%.

In the case of `CC(=NCc1ccc2c(c1)OCO2)c1c(O)[nH]c(=O)[nH]c1=O`, the growth rescue was -26.7%.

For `Cc1ccc(-n2c(-c3ccc([N+](=O)[O-])cc3)nc3ccccc3c2=O)cc1`, the growth rescue was 30.7%.

Take `CCOP(=O)(OCC)C(O)c1ccc(OC)cc1OC` (stereo not given): the growth rescue is -5.29%.

Regarding `c1ccc(CCN2CCC3(CC2)OCCO3)cc1`, the growth rescue was 313% (active).

Turning to `COc1ccc(-n2c(O)c(C(C)=Nc3ccc4c(c3)CCC4)c(=O)[nH]c2=O)cc1`, the growth rescue was -1.78%.

`CCCC(C)n1[nH]c(=O)c2c1NC(=O)CSC2c1ccc(OC)c(OC)c1` (stereo not given): the growth rescue was -11.2%.

For `O=c1c2ccccc2nc(-c2ccccc2)n1-c1ccccn1`, the growth rescue is -8.46%.

For the molecule `COc1ccc(N=Cc2c(O)n(C)c(=O)[nH]c2=O)cc1`, the growth rescue is 842% (active).

As for `COc1ccccc1OC(=O)c1ccc(C)c(S(=O)(=O)N2CCOCC2)c1`, the growth rescue was -7.94%.

`O=C(c1ccccc1[N+](=O)[O-])N1CCC2(CC1)OCCO2`: the growth rescue is -11.1%.
